This is a sample that favours compounds with a hit; in the whole collection about 27% have one here.
CYP2C9 activ – CYP2C9 (human) activation; hit rate 1.4% among 96,000; P11712; activation factor at 5 µM; recombinant CYP2C9, luciferin-H conversion, luminescence; stronger effect = higher value; factor 1 = untreated enzyme, 0 = blocked;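 active = activation factor of 2 or more for CYP2C9 at a 5 µM dose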;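 note: 0 = sulfaphenazole-blocked wells and 1 = vehicle-only wells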
CYP2C9 inh – blocks human cytochrome P450 2C9. hit rate 20% among 96,000. CYP2C9 Supersomes, luciferin-H conversion, luminescence. inhibition, % at 5 µM. AID 777;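 active = blocking of liver enzyme CYP2C9 beyond about 50% at 5 µM, limit read from the data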
Cav32 inh – blocks human Cav3.2 T-type calcium channel. O95180. Cav3.2-expressing cells, Fluo-4 calcium fluorescence FDSS; stronger effect = lower value. B-score at 10 µM. hit rate 4% among 100,000;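 active = single-dose well whose peak fluorescence ratio is a statistical outlier from its plate by either plate-standardised score or position-corrected B-score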
CYP2C19 act – increases human CYP2C19 enzyme activity; P33261; activation factor at 5 µM; recombinant CYP2C19, luciferin-H EGE luminescence; stronger effect = higher value; 0 = fully inhibited enzyme, 1 = untreated enzyme; AID 1025; 96,000 tested, under 10 active;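 active = activation factor of at least 2 at 5 µM in the primary screen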;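 note: 0 = wells with 2.5 mM tranylcypromine and 1 = vehicle-only wells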
CYP2C19 inhib – inhibitors of human CYP2C19; P33261; CYP2C19 Supersomes, luciferin-H EGE luminescence, 30 min; inhibition, % at 5 µM; hit rate 21% among 96,000;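 active = CYP2C19 inhibition above a set limit at 5 µM in the primary screen, cut at about 50% in these data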;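 note: plate controls were negative control wells for no effect and 2.5 mM tranylcypromine positive control for full effect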
Active calls of the source: *.

What do the screens show for `Cc1ccc(CSCc2nnc(SCC(=O)N3CCN(c4ccccc4)CC3)n2C)cc1`?
CYP2C9 activ: 0.2; CYP2C9 inh: 78*; Cav32 inh: -2; CYP2C19 act: 0.4; CYP2C19 inhib: 60*

What do the screens show for `Cc1cccc(-n2nnnc2SCC(=O)c2cc(C)n(Cc3ccco3)c2C)c1`?
CYP2C9 activ: 2.6*; CYP2C9 inh: -158; Cav32 inh: -2.9; CYP2C19 act: 0.5; CYP2C19 inhib: 46

How did O=C(COC(=O)COc1ccccc1Cl)Nc1ccccc1OC(F)F do in these assays?
CYP2C9 activ: 0.8; CYP2C9 inh: 19; Cav32 inh: 0.33; CYP2C19 act: 0.9; CYP2C19 inhib: 9

How did CC1(C(=O)NC2CCCCC2)CCC(=O)N1Cc1cccs1 (stereo unspecified) do in these assays?
CYP2C9 activ: 1.5; CYP2C9 inh: -46; Cav32 inh: 0.37; CYP2C19 act: 0.8; CYP2C19 inhib: 18

What do the screens show for `COC(=O)c1ccc(OC)c(CSc2nnc(COc3ccc(Cl)cc3)o2)c1`?
CYP2C9 activ: 0.1; CYP2C9 inh: 88*; Cav32 inh: -5.8*; CYP2C19 act: 0.2; CYP2C19 inhib: 76*

How did Cc1ccc(NC(C)c2cc(Cl)ccc2O)cc1 (stereo unspecified) do in these assays?
CYP2C9 activ: 0; CYP2C9 inh: 98*; Cav32 inh: -3.5; CYP2C19 act: 0; CYP2C19 inhib: 100*

Results for O=C(NCNC(=O)c1ccccc1)c1ccccc1 ?
CYP2C9 activ: 1; CYP2C9 inh: -3; Cav32 inh: 0.065; CYP2C19 act: 0.1; CYP2C19 inhib: 94*

How did Cc1noc(/C=C/NCc2cccnc2)c1S(=O)(=O)N(C)CC(=O)N1CCc2ccccc21 do in these assays?
CYP2C9 activ: 0.2; CYP2C9 inh: 78*; Cav32 inh: 1.8; CYP2C19 act: 0.8; CYP2C19 inhib: 17

Results for c1cncc(-c2nc(Oc3ccc(-c4nnco4)cc3)c3c4c(sc3n2)CCCC4)c1 ?
CYP2C9 activ: 0; CYP2C9 inh: 98*; CYP2C19 act: 0.1; CYP2C19 inhib: 93*

What do the screens show for `COc1ccc(C(O)c2nccn2Cc2ccccc2)cc1` (stereo unspecified)?
CYP2C9 activ: 0.9; CYP2C9 inh: 7; Cav32 inh: 1.1; CYP2C19 act: 0.4; CYP2C19 inhib: 56*

Results for CCOC(=O)C(=CNc1ccccc1C)C(=O)OCC ?
CYP2C9 activ: 0.9; CYP2C9 inh: 9; Cav32 inh: -0.53; CYP2C19 act: 1; CYP2C19 inhib: -2

How did CC(C)NC(=O)CN(Cc1ccccc1)S(=O)(=O)c1ccccc1 do in these assays?
CYP2C9 activ: 0.6; CYP2C9 inh: 44; Cav32 inh: -2; CYP2C19 act: 0.6; CYP2C19 inhib: 40

How did CCOC(=O)c1ccc(NC(=O)CCOc2ccccc2)cc1 do in these assays?
CYP2C9 activ: 0.4; CYP2C9 inh: 55*; Cav32 inh: -2.2; CYP2C19 act: 0.9; CYP2C19 inhib: 12

What do the screens show for `COc1cccc(/C=N/n2c(=S)n(C)c3cc(C)c(C)cc32)c1OC`?
CYP2C9 activ: 0.6; CYP2C9 inh: 39; Cav32 inh: 0.48; CYP2C19 act: 0.8; CYP2C19 inhib: 17

How did CCOc1cccc(-c2nnc3sc(COc4ccc(C)cc4)nn23)c1 do in these assays?
CYP2C9 activ: 0.4; CYP2C9 inh: 64*; Cav32 inh: -0.22; CYP2C19 act: 0.5; CYP2C19 inhib: 54*

Results for CCN(CC)CCn1c2ccc(F)cc2c2nc(C)sc21 ?
CYP2C9 activ: 0.7; CYP2C9 inh: 27; Cav32 inh: 0.0037; CYP2C19 act: 0.7; CYP2C19 inhib: 28

What do the screens show for `CCN(CC)S(=O)(=O)c1ccc2oc(SCc3ccc(F)cc3)nc2c1`?
CYP2C9 activ: 0.3; CYP2C9 inh: 69*; Cav32 inh: -0.12; CYP2C19 act: 0.8; CYP2C19 inhib: 25

How did CCCCNC(=O)C(C#N)c1nc2ccccc2nc1N1CCCC1 (stereo unspecified) do in these assays?
CYP2C9 activ: 1; CYP2C9 inh: 4; CYP2C19 act: 0.9; CYP2C19 inhib: 8

How did COC(=O)c1ccc(-c2ccco2)n1Cc1cc(C)ccc1C do in these assays?
CYP2C9 activ: 0.9; CYP2C9 inh: 7; Cav32 inh: 0.98; CYP2C19 act: 1.1; CYP2C19 inhib: -13

Results for CCOC(=O)C(C(C)=O)C(c1ccc(OCCC(C)C)cc1)C(C(C)=O)C(=O)OCC (stereo unspecified) ?
Cav32 inh: -2.9

How did CCOc1ccc2[nH]c(=O)c(C(c3nnnn3Cc3ccco3)N3CCC(C)CC3)cc2c1 (stereo unspecified) do in these assays?
CYP2C9 activ: 0.6; CYP2C9 inh: 40; CYP2C19 act: 0.4; CYP2C19 inhib: 62*

Results for O=C(CN1CCN(Cc2ccccc2)C1=O)NCc1ccc(Cl)cc1 ?
CYP2C9 activ: 0.9; CYP2C9 inh: 12; Cav32 inh: -0.54; CYP2C19 act: 0.8; CYP2C19 inhib: 16

How did Cc1oc(-c2cccc(Cl)c2)nc1CN1CCC(C(=O)NCc2ccco2)CC1 do in these assays?
CYP2C9 activ: 0.8; CYP2C9 inh: 20; Cav32 inh: -4.3*; CYP2C19 act: 0.9; CYP2C19 inhib: 13

How did O=S(=O)(Nc1ccccc1)c1ccc(Oc2ncc(C(F)(F)F)cc2Cl)cc1 do in these assays?
CYP2C9 activ: 0.8; CYP2C9 inh: 21; Cav32 inh: 0.3; CYP2C19 act: 0.9; CYP2C19 inhib: 7

Results for COc1nnc(-c2ccc(C)c(S(=O)(=O)NCCO)c2)c2ccccc12 ?
CYP2C9 activ: 1.2; CYP2C9 inh: -24; Cav32 inh: 0.049; CYP2C19 act: 1.1; CYP2C19 inhib: -8

Results for CCn1cnc2c1c(=O)n(Cc1csc(-c3ccccc3)n1)c(=O)n2Cc1ccccc1 ?
CYP2C9 activ: 0.1; CYP2C9 inh: 89*; Cav32 inh: -3.8; CYP2C19 act: 0.1; CYP2C19 inhib: 86*

Results for Cn1c(C(=O)N2CCCc3ccccc32)cc2sccc21 ?
CYP2C9 activ: 0.7; CYP2C9 inh: 31; Cav32 inh: -3.8; CYP2C19 act: 0.3; CYP2C19 inhib: 71*

Results for CCC(=O)Nc1nc(C)c(C(=O)NC2CCCCC2)s1 ?
Cav32 inh: 0.52

Results for COc1ccc(-c2ccc(SCC(=O)Nc3cc(C)on3)nn2)cc1OC ?
CYP2C9 activ: 0.7; CYP2C9 inh: 35; Cav32 inh: -0.00056; CYP2C19 act: 1; CYP2C19 inhib: 3

Results for CCOC(=O)C1C(=O)OC(C)(C)C1C(C)C(=O)c1ccccc1 (stereo unspecified) ?
CYP2C9 activ: 0.7; CYP2C9 inh: 28; Cav32 inh: 1.2; CYP2C19 act: 0.3; CYP2C19 inhib: 73*

How did Cc1[nH]nc2c1C(c1cn[nH]c1-c1ccc(F)cc1)C(C#N)=C(N)O2 (stereo unspecified) do in these assays?
CYP2C9 activ: 0.9; CYP2C9 inh: 13; CYP2C19 act: 0.8; CYP2C19 inhib: 15

Results for CC1=C(C(=O)Nc2cccnc2)C(c2ccc3c(c2)OCO3)C2=C(CCCC2=O)N1 (stereo unspecified) ?
CYP2C9 activ: 0.6; CYP2C9 inh: 40; Cav32 inh: 1.6; CYP2C19 act: 0.8; CYP2C19 inhib: 20

How did O=C(NC1CCCC1)C(c1cccnc1)N(C(=O)c1csnn1)C1CC1 (stereo unspecified) do in these assays?
CYP2C9 activ: 0.9; CYP2C9 inh: 6; Cav32 inh: 0.28; CYP2C19 act: 0.7; CYP2C19 inhib: 32

How did CSc1nc(-c2ccco2)cc(-c2ccccc2)c1C#N do in these assays?
CYP2C9 activ: 0.3; CYP2C9 inh: 66*; CYP2C19 act: 0.8; CYP2C19 inhib: 25

High-throughput results from PubChem BioAssay.
